CtBP-E1A blk – qHTS Assay for Inhibitors of the CtBP/E1A Interaction; CtBP / adenovirus E1A interaction (AlphaScreen); AlphaScreen GST-E1A/His-CtBP binding, 1536-well; hits give low values; activity change, % (concentration not given with the values); 0.49% of 340,000 active; in the data active = activity change below about -65%; inconclusive = mostly about -30% to -63%
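Homogeneous bead-based format: GST-tagged E1A captured on glutathione donor beads, His-tagged CtBP on nickel acceptor beads; compounds precede bead addition by 2 h at 37 °C.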
JMJD2A Tudor – qHTS Assay for Inhibitors of JMJD2A-Tudor Domain; Lysine-specific demethylase 4A (Homo sapiens), O75164; AlphaScreen JMJD2A-Tudor / H3K4me3 peptide binding; Potency, µM (highest dose often 114 µM), usual class: inhibitors; 4.4% of 390,000 active; AID 504339, 2011; also: nearly all actives have a fitted effect of over 50% in size
G9a inh – qHTS Assay for Inhibitors of Histone Lysine Methyltransferase G9a. Potency, µM (top dose mostly 102 µM), hits mostly inhibitors. G9a H3K9 monomethylation, AlphaScreen, 2 h. 8.8% of 350,000 active. AID 504332, 2011. Histone-lysine N-methyltransferase EHMT2 (Homo sapiens), Q96KQ7; also: nearly all actives have a fitted effect of over 75% in size
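Signal arises when biotinylated H3K9 peptide, once monomethylated, bridges streptavidin donor and antibody-captured acceptor beads. Enzyme at 20 nM was preincubated 15 min with test compounds; peptide 500 nM and SAM 20 uM then reacted for 2 h.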
Six1-Eya2 blk – qHTS Assay for Inhibitors of the Six1/Eya2 Interaction | activity change, % (concentration not given with the values) | AlphaScreen GST-Six1/His-Eya2 binding, biochemical; hits give low values | 0.56% of 360,000 active | AID 651725, 2012 | Homeobox protein SIX1 (Homo sapiens) + Protein phosphatase EYA2 (Homo sapiens), …; in the data active = activity change below about -65%; inconclusive = mostly about -30% to -63%
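Homogeneous AlphaScreen proximity assay pairing GST-Six1 with His-tagged Eya2 (added as 5X mix: 250 nM and 500 nM) in 50 mM Tris pH 8.0, 300 mM NaCl, 1 mM TCEP. Glutathione donor and nickel acceptor beads; 1 h, 37 °C, dark.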
HP1b chromo inh – HTS for Inhibitors of HP1-beta Chromodomain Interactions with Methylated Histone Tails. 0.56% of 390,000 active. AID 540317, 2011. Potency, µM (highest dose often 114 µM), actives largely listed as inhibitors. AlphaScreen HP1-beta / biotin-H3K9me3 peptide binding; also: nearly all actives have a fitted effect of over 70% in size
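AlphaScreen: HP1-beta (50 nM) preformed 30 min with biotin-H3(1-18)K9me3 peptide (50 nM) in PBS pH 7.4, 0.01% Tween-20. Compound added for 30 min at RT, then streptavidin donor/nickel chelate acceptor beads (10 ug/mL) for 30 min.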
BAZ2B block – qHTS Assay for Inhibitors of BAZ2B. Bromodomain adjacent to zinc finger domain protein 2B (Homo sapiens), Q9UIF8. AlphaScreen BAZ2B-H3K14Ac peptide displacement. Potency, µM (doses to about 114 µM), most hits filed as inhibitors. 4.4% of 360,000 active; also: nearly all actives have a fitted effect of over 60% in size
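AlphaScreen displacement: compounds (up to 110uM) incubated 30 min at room temperature with a preformed 50 nM BAZ2B/50 nM biotinylated H3K14Ac peptide complex in PBS pH 7.4 with Tween-20. Donor and acceptor beads at 10 ug/mL final added, 20 min light-protected before reading.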
Large screens that a line does not name were inactive. Only some compounds are listed: those with a hit (about 10% of all), similar ones and a draw of the others. Unless noted, calls follow the shape of the dose curve; as a rule, active = well fitted inhibition curve with a large enough effect; inconclusive = small, poorly fitted or top-dose-only effect; inactive = no such curve, though single readings can be large or run the other way.

Cc1cc(C)n(-c2nnc(C)c(=O)[nH]2)n1	CtBP-E1A blk inconclusive, JMJD2A Tudor 1µM, G9a inh 2µM, Six1-Eya2 blk inconclusive, BAZ2B block 7.1µM
CC(CN1CCOCC1)OC(=O)c1cccc(Cl)c1 (centres undefined)	none (no result: CtBP-E1A blk)
COc1cccc(CN2CCN(Cc3ccon3)CC2CCO)c1 (centres undefined)	none
CCc1ccc(/C=N/Nc2nn[nH]n2)cc1	JMJD2A Tudor inconclusive, G9a inh 10µM, BAZ2B block inconclusive
COc1cc(C(=O)N2CCN(c3ccccc3OC)CC2)c([N+](=O)[O-])cc1OC	none
Cc1cccc(-n2c(CNC(=O)Cc3ccccc3)n[nH]c2=S)c1	JMJD2A Tudor 3.98µM, G9a inh 20µM
CCOC(=O)c1[nH]c2ccc(Br)cc2c1NC(=O)CCN1CCCC(C)(C)C1	G9a inh 8.91µM
CC1CCN(CCCCOc2ccccc2-c2ccccc2)CC1	JMJD2A Tudor 4.5µM, G9a inh 13µM, HP1b chromo inh inconclusive, BAZ2B block 79µM
CC(NC(=O)c1cc([N+](=O)[O-])cc([N+](=O)[O-])c1)c1ccc(-n2ccnc2)cc1 (centres undefined)	G9a inh inconclusive, BAZ2B block inconclusive
Cc1ccc(-c2ccc(CCC(=O)O)n2-c2cccc(C)c2C)cc1	JMJD2A Tudor 35.5µM, G9a inh 14.1µM, BAZ2B block 44.7µM (no result: CtBP-E1A blk, Six1-Eya2 blk)
CCCN(C(=O)c1c(-c2ccccc2)noc1C)c1c(N)n(Cc2ccccc2)c(=O)[nH]c1=O	none
CCn1cc(C(=O)NC(=S)Nc2ccccc2[N+](=O)[O-])cn1	BAZ2B block inconclusive
O=C(Nc1ccccc1C(=O)O)c1cncc(Br)c1	JMJD2A Tudor inconclusive, G9a inh 4.47µM, BAZ2B block inconclusive
COC(=O)c1cc(C(=O)c2cc(F)ccc2O)cn2c(=O)c3c(C)c(C)sc3nc12	JMJD2A Tudor 40µM, G9a inh inconclusive
Cc1nnc(SCC(=O)Nc2ccc(N(C)C)cc2)[nH]c1=O	G9a inh inconclusive, BAZ2B block inconclusive (no result: CtBP-E1A blk, Six1-Eya2 blk)
COc1ccccc1N1CCN(C(=O)c2ccc3c(c2)NC(=O)C(CSCc2ccccc2C)N3)CC1 (centres undefined)	G9a inh inconclusive, BAZ2B block 50µM (no result: CtBP-E1A blk, JMJD2A Tudor, Six1-Eya2 blk, HP1b chromo inh)
CN(C)c1ccc(/C=C2\CCCc3c2nc2ccccc2c3C(=O)O)cc1	G9a inh 40µM
Oc1ccc2c(c1)C1CCCC1(N1CCOCC1)O2 (centres undefined)	G9a inh 8.9µM, HP1b chromo inh inconclusive, BAZ2B block inconclusive
C=C1C(=O)C23C(O)C1CCC2C12CCCC(C)(COC(C)=O)C1C(O)C3(O)OC2 (centres undefined)	JMJD2A Tudor inconclusive (no result: G9a inh, BAZ2B block)
Cc1cccn2cc(-c3cc4ccccc4oc3=O)nc12	JMJD2A Tudor 89µM (no result: G9a inh)
CCN(CC)c1ccc(NC(=O)c2ccc(S(=O)(=O)N3CCOCC3)cc2)cc1	JMJD2A Tudor 45µM, HP1b chromo inh inconclusive (no result: G9a inh, BAZ2B block)
COc1ccc(CNC(=O)CN(c2ccccc2)S(=O)(=O)N(C)C)cc1	none

Bioassay records (PubChem BioAssay)
